Assay results reported in the supplement of paper PMC11732987, “Enantioselective OTUD7B fragment discovery through chemoproteomics screening and high-throughput optimisation” (Communications Chemistry, 2025).

Legend:
Test in all cases: log2 ratio of Biotin-Ahx-Ub-VS probe labelling (fragment/DMSO); higher = less target engagement (more negative = stronger competition), active = hit call of the paper (q ≤ 0.05, log2 ratio ≤ -1)
Settings in all cases: compound concentration: 200 uM; treatment time: 3 h
USP42 = target: T1, USP42 (UniProt Q9H9J4)
T1 sequence (whole entry): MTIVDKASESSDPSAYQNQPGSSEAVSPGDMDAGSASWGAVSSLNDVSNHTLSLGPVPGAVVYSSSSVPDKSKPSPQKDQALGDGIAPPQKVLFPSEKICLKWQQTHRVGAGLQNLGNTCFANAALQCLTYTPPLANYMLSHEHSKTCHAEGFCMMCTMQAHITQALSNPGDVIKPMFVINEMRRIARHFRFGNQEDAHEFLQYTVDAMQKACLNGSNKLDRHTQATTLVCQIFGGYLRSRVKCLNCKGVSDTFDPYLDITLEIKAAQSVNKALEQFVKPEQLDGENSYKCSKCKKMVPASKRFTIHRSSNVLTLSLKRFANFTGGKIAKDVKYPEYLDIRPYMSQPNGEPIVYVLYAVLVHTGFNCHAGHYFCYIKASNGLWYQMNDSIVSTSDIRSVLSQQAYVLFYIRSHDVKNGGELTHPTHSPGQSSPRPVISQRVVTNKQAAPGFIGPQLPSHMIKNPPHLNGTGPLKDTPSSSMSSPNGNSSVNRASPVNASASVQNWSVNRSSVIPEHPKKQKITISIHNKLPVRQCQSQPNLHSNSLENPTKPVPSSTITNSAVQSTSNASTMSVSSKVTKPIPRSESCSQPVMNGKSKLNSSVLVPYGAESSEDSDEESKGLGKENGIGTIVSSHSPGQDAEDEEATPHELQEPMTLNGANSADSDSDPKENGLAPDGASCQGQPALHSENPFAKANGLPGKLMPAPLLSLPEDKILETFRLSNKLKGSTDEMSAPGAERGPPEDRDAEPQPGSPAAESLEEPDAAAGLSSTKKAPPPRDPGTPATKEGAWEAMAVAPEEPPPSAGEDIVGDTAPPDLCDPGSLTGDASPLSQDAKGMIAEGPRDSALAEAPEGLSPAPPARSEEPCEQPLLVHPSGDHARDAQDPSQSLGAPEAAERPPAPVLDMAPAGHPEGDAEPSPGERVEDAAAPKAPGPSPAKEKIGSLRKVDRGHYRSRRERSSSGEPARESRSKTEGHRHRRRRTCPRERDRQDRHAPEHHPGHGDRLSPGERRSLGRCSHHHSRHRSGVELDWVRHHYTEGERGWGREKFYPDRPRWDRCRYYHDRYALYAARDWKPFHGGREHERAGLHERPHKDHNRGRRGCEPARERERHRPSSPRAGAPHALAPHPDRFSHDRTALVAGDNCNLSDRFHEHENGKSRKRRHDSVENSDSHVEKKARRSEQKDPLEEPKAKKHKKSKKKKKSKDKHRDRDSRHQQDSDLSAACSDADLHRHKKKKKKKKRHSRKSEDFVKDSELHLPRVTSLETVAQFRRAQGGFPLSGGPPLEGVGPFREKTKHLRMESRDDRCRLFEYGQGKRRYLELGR
In short: (§1)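 In triplicate, 495 µg of HEK293T lysate per sample was incubated with fragment at 200 µM or vehicle for 3 h. Biotin-Ahx-Ub-VS was then added to 0.5 µM final for 1 h, and labelled DUBs were captured with NeutrAvidin, digested with LysC and trypsin, and measured by diaPASEF LC-MS/MS. Data are average log2 fragment/vehicle ratios by unpaired t-test from global-median-normalised Spectronaut label-free quantities, restricted to proteins with ≥2 unique peptides.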

USP46 = USP46 (UniProt P62068)
Sequence of USP46 (P62068 whole entry): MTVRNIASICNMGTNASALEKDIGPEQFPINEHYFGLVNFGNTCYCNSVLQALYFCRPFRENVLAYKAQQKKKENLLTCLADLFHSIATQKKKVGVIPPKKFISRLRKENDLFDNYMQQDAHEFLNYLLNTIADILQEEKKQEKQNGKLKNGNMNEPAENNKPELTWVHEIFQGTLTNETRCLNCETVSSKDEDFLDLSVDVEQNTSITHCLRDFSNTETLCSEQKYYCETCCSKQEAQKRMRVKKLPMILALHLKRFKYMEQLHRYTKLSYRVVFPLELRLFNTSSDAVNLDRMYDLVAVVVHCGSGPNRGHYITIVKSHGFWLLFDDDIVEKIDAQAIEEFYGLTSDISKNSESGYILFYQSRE
In short: as §1

USP47 = target: T2, USP47 (UniProt Q96K76)
T2 sequence (whole entry): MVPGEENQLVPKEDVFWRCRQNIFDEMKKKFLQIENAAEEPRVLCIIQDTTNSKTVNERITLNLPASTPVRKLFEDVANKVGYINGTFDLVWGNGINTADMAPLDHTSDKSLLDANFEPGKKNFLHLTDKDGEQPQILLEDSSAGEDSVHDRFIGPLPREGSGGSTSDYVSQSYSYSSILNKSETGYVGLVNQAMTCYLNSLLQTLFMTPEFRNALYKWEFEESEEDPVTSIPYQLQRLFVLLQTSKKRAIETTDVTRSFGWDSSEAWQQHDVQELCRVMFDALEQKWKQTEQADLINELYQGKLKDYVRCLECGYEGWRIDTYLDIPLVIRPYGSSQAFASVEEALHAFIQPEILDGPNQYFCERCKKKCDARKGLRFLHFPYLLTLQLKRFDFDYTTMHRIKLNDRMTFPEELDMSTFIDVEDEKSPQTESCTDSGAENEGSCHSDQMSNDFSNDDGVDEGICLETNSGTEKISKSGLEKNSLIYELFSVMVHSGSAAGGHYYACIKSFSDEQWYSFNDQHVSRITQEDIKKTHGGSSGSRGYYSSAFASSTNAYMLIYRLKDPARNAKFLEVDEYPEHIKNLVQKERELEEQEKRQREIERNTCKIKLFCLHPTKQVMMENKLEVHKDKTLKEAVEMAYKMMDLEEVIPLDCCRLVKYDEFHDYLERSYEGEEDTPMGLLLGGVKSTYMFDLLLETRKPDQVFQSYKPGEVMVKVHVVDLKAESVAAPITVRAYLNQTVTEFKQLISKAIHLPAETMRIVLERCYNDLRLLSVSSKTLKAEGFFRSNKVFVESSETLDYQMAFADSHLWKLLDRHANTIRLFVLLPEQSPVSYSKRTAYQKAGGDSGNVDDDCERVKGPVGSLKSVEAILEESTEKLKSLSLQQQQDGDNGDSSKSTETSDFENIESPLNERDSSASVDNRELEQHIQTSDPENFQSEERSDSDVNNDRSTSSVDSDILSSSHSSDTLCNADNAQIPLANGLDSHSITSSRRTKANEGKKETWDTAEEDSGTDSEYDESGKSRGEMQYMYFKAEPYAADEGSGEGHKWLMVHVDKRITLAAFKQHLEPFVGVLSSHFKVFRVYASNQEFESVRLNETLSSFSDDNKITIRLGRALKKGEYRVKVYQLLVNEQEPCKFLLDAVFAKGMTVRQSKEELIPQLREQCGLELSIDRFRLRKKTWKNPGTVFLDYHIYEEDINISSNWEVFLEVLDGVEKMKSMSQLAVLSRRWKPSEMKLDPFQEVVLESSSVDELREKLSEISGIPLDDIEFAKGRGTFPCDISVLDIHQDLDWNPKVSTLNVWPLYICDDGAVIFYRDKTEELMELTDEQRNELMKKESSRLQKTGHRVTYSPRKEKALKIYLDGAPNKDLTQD
In short: as §1

USP48 = target: T3, USP48 (UniProt Q86UV5)
T3 sequence (whole entry): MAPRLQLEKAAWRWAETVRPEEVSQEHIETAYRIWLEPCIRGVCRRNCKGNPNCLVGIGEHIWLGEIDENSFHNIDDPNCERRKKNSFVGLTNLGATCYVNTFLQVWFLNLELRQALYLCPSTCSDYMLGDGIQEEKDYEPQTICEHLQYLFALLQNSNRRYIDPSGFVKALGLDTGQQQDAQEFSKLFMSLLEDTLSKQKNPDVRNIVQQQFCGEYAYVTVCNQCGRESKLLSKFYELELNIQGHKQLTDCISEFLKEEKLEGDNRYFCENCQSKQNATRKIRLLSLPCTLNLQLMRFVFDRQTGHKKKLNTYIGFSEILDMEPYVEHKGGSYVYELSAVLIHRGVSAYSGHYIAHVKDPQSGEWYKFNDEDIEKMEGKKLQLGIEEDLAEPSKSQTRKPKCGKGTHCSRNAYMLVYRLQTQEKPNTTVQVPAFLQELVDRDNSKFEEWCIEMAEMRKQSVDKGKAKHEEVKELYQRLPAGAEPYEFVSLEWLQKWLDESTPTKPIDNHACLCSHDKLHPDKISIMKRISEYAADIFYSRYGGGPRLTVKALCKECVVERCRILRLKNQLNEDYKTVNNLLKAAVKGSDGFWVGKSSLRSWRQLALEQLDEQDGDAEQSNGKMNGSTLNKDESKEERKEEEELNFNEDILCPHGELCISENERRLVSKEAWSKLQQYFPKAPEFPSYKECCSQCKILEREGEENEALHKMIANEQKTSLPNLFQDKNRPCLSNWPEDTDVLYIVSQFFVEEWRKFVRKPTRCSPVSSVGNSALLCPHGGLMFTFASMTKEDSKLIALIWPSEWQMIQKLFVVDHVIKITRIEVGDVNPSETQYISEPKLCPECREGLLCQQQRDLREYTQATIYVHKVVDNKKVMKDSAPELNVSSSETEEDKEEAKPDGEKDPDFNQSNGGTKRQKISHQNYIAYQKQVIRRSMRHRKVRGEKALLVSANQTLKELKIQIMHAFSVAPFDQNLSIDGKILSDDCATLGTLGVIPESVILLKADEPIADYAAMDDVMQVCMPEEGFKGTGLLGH
In short: as §1

USP5 = target: T4, USP5 (UniProt P45974)
T4 sequence (whole entry): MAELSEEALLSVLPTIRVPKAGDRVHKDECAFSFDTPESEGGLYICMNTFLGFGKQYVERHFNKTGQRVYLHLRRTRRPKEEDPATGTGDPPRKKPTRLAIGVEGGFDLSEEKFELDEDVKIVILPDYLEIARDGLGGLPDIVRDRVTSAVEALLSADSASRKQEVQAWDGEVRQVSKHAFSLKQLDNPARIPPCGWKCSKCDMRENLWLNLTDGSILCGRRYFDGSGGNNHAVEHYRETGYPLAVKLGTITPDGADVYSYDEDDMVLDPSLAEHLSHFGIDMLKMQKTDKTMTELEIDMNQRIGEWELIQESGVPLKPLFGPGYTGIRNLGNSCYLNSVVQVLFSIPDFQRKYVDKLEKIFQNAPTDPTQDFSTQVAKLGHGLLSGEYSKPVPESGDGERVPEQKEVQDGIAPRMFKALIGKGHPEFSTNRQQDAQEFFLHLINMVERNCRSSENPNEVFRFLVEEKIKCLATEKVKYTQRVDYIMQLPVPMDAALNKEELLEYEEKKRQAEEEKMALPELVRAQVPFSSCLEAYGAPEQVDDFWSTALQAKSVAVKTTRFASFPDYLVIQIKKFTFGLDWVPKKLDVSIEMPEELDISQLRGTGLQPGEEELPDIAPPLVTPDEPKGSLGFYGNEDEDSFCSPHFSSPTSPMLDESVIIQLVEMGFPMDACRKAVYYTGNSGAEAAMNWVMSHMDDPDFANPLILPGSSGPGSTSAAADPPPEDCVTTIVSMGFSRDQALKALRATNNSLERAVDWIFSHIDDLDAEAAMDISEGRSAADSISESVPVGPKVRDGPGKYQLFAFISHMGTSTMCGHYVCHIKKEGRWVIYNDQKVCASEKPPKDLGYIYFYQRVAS
In short: as §1

USP54 = USP54 (UniProt Q70EL1)
Sequence of USP54 (Q70EL1 whole entry): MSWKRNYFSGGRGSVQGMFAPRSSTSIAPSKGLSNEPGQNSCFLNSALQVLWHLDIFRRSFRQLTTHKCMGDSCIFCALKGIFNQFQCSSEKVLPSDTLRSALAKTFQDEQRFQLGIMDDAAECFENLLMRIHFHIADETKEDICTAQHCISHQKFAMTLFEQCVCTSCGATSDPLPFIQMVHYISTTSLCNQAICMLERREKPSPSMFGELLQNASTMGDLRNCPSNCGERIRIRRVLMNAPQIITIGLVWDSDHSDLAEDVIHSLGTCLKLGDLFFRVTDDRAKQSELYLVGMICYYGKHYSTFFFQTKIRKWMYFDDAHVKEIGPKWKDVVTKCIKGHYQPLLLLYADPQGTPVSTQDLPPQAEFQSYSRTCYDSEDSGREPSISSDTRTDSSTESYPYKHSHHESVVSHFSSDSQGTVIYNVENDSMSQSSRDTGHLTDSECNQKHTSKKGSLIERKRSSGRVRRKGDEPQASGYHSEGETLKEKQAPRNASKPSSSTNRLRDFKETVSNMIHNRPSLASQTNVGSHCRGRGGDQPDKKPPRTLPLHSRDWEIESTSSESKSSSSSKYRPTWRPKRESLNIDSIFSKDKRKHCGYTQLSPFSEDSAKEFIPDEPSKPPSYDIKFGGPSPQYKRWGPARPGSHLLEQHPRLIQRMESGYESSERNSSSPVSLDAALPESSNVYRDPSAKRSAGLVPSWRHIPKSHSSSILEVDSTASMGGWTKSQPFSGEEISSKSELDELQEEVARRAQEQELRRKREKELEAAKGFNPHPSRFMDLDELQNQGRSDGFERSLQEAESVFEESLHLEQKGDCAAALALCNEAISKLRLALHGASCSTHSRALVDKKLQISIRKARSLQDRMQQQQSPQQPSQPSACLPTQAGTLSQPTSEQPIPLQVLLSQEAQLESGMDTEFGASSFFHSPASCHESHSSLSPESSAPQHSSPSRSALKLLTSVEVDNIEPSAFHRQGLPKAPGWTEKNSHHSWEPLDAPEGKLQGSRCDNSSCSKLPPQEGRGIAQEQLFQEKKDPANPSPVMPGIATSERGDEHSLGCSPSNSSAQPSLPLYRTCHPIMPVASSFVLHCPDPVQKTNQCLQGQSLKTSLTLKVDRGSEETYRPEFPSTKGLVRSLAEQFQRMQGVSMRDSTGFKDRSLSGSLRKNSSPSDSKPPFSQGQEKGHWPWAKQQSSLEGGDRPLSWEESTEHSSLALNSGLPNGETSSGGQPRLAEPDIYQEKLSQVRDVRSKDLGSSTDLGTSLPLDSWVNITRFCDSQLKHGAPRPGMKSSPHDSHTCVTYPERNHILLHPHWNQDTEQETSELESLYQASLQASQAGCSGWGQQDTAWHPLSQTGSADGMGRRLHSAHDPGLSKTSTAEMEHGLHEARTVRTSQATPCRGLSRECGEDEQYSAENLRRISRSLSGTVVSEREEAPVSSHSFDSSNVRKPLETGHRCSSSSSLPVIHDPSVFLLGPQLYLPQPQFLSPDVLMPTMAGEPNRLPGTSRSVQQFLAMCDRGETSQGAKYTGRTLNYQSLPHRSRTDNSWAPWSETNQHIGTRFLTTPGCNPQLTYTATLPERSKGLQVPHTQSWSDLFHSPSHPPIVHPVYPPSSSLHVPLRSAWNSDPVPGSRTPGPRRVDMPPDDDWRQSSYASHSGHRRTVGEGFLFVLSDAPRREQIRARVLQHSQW
In short: as §1

USP7 = USP7 (UniProt Q93009)
Sequence of USP7 (Q93009 whole entry, looked up): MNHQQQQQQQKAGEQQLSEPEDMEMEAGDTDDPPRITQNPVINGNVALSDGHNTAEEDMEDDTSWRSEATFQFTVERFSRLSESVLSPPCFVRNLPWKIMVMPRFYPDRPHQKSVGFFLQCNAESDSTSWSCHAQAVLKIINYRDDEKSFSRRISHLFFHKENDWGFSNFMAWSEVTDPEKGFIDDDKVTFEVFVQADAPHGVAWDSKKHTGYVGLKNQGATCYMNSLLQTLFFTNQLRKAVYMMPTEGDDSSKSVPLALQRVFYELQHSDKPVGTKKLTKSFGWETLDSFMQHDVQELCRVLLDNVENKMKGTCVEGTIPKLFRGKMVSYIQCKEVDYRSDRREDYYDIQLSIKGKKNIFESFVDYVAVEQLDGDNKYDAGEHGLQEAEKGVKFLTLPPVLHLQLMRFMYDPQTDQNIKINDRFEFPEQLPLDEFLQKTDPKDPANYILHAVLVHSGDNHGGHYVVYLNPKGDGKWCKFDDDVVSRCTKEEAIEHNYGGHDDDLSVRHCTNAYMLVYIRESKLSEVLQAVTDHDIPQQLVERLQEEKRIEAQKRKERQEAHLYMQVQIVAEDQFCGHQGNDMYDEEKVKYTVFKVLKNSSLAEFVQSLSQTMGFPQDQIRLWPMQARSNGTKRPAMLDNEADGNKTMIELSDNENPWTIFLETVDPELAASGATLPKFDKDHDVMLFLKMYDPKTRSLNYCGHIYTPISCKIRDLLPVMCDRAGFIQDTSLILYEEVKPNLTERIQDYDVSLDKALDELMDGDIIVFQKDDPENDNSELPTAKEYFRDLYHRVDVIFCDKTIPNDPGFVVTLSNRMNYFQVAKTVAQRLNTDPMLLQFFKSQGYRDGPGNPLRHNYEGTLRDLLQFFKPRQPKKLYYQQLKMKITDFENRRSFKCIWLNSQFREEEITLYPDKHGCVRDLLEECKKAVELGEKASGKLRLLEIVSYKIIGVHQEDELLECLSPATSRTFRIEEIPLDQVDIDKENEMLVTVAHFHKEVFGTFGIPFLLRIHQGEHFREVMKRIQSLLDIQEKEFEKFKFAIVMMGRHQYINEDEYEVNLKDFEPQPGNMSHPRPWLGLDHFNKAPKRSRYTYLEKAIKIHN
In short: as §1

USP8 = target: T5, USP8 (UniProt P40818)
T5 sequence (whole entry): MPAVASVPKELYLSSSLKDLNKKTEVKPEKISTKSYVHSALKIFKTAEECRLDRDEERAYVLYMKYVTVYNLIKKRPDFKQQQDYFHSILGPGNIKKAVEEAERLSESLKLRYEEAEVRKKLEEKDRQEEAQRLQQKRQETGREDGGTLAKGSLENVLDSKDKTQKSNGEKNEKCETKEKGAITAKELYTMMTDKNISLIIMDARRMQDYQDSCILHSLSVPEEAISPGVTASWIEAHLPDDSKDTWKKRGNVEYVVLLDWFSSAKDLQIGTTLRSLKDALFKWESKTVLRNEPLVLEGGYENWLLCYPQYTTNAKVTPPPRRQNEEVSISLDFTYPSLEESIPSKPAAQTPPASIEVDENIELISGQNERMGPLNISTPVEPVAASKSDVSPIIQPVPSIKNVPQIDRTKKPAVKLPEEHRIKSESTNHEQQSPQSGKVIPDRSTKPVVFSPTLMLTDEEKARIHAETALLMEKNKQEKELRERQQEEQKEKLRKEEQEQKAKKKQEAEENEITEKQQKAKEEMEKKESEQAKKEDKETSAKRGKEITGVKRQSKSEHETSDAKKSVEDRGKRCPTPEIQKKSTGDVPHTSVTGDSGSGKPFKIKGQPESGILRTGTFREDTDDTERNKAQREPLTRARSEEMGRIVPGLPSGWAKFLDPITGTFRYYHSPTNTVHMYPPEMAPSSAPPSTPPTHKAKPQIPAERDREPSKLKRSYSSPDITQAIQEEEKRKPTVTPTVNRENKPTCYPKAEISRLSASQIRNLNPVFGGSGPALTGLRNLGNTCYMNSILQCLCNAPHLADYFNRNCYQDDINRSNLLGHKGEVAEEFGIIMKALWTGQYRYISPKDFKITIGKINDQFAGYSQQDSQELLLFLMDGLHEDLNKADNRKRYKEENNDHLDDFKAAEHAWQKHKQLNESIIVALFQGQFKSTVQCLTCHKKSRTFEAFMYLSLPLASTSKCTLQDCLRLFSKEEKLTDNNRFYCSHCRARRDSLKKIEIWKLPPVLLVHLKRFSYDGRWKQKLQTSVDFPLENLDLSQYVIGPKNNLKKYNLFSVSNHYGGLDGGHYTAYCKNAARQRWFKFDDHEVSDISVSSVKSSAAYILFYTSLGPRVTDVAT
In short: as §1

Measured: log2 ratio of Biotin-Ahx-Ub-VS probe labelling

Cl.O=C(CCl)NCCN1CCc2ccccc21
inactive: USP42 -0.219 | USP46 -0.521 | USP47 0.103 | USP48 -0.343 | USP5 -0.362 | USP54 0.277 | USP7 -0.711 | USP8 -0.959
